In PMC7862700, “An all-to-all approach to the identification of sequence-specific readers for epigenetic DNA modifications on cytosine”:

What was measured:
Test in all cases: DAPPL (digital affinity profiling via proximity ligation, sequencing); 10 mM Tris-HCl pH 7.5, 50 mM NaCl, 1 mM DTT, 4% glycerol, room temperature, 30 min; GST-TFs on glutathione beads, 16-mer random dsDNA library, 0.1% formaldehyde crosslink after washing; high values mean tight binding
FLI1 = target: T1, FLI1 (Homo sapiens, UniProt Q01543 1-452); conditions: protein: recombinant; tags: N-terminal GST; dsDNA, one strand shown
T1 sequence: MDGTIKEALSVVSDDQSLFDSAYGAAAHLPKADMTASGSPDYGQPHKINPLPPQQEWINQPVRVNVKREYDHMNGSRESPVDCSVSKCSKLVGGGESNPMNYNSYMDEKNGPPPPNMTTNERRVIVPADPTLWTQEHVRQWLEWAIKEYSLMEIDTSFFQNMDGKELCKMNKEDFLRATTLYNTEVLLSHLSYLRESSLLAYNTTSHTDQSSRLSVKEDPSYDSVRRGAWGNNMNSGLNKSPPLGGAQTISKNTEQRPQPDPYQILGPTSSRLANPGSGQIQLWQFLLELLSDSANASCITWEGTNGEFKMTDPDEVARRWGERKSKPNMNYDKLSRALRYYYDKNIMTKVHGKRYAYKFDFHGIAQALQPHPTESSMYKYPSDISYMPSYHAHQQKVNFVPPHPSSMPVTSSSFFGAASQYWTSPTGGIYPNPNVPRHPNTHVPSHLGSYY
In short: (§1)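 Sequencing on an Illumina NextSeq500 followed washing, crosslinking with 0.1% formaldehyde, proximity ligation (BsaI/T4 ligase, 1 h, 37 °C) and PCR amplification of pools that had been incubated for 30 min at room temperature with 200 nmole of a random double-stranded 16-mer DNA library in Tris/NaCl/DTT/glycerol buffer. Each pool held DNA-barcoded human transcription factors, expressed in yeast as GST fusions and captured on glutathione beads, plus a tag-only sample. Binding signal is a hexamer's read frequency for a factor divided by its frequency in the tag-only sample.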

ELK1 = target: T2, ELK1 (Homo sapiens, UniProt P19419 1-428); conditions: protein: recombinant; tags: N-terminal GST; dsDNA, one strand shown
T2 sequence: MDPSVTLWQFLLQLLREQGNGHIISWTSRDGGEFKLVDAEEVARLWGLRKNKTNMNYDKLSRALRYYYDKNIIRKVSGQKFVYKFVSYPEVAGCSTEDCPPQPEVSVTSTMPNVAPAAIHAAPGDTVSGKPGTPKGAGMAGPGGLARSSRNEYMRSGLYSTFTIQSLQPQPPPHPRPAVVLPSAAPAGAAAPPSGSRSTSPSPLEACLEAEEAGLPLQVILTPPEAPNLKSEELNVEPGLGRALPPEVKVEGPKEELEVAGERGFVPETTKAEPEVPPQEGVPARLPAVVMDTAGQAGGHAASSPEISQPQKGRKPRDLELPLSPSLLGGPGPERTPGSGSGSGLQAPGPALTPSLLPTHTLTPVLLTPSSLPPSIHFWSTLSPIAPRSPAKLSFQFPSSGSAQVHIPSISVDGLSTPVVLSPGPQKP
In short: as §1

FEV = target: T3, FEV (Homo sapiens, UniProt Q99581 1-238); conditions: protein: recombinant; tags: N-terminal GST; dsDNA, one strand shown
T3 sequence: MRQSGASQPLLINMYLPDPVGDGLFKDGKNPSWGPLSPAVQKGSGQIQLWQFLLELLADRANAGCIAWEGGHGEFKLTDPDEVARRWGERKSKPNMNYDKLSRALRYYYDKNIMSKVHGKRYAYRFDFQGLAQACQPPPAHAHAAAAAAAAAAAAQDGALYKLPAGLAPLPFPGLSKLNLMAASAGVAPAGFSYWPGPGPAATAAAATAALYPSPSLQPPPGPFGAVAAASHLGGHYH
In short: as §1

HSF1 = HSF1 (Homo sapiens, UniProt Q00613 1-529); conditions: protein: recombinant; tags: N-terminal GST; chain copies: 3; dsDNA, one strand shown
In short: as §1

ELF3 = target: T4, ELF3 (Homo sapiens, UniProt P78545 1-371); conditions: protein: recombinant; tags: N-terminal GST; dsDNA, one strand shown
T4 sequence: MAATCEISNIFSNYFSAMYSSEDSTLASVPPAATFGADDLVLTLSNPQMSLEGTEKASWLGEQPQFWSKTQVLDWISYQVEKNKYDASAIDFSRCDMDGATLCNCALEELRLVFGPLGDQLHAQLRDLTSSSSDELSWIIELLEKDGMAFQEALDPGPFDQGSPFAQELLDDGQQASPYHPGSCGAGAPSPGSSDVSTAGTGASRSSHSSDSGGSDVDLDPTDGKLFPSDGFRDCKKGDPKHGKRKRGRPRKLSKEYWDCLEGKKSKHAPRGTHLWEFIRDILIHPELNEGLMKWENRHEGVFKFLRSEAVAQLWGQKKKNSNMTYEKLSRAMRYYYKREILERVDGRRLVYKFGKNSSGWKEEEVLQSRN
In short: as §1

CRX = CRX (Homo sapiens, UniProt O43186 1-299); conditions: protein: recombinant; tags: N-terminal GST; dsDNA, one strand shown
In short: as §1

ERF = target: T5, ERF (Homo sapiens, UniProt P50548 1-548); conditions: protein: recombinant; tags: N-terminal GST; dsDNA, one strand shown
T5 sequence: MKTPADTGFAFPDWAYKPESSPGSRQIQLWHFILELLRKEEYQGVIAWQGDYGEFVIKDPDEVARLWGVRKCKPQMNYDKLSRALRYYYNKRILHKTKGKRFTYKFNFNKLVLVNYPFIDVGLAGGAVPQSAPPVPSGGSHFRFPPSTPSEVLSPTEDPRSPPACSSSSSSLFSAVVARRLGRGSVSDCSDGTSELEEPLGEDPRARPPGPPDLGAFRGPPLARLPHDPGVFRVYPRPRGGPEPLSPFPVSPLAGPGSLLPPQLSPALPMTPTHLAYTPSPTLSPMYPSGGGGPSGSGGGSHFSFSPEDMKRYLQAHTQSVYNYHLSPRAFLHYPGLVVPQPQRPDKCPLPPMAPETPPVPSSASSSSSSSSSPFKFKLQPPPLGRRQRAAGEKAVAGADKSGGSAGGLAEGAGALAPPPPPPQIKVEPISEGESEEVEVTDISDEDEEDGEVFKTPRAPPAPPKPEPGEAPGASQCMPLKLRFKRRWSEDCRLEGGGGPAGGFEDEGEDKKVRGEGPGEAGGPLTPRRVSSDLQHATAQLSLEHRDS
In short: as §1

ETV3L = target: T6, ETV3L (Homo sapiens, UniProt Q6ZN32 1-361); conditions: protein: recombinant; tags: N-terminal GST; dsDNA, one strand shown
T6 sequence: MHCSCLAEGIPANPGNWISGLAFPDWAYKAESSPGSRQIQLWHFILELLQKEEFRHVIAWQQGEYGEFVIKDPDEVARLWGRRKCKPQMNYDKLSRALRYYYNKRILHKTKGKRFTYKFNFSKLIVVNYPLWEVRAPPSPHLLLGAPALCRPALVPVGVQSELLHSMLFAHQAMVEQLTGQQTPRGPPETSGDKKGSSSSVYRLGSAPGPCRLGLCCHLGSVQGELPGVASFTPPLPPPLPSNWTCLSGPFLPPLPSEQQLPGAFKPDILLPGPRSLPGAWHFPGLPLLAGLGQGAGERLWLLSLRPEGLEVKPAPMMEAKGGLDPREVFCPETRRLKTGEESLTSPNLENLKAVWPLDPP
In short: as §1

ETS2 = target: T7, ETS2 (Homo sapiens, UniProt P15036 1-469); conditions: protein: recombinant; tags: N-terminal GST; dsDNA, one strand shown
T7 sequence: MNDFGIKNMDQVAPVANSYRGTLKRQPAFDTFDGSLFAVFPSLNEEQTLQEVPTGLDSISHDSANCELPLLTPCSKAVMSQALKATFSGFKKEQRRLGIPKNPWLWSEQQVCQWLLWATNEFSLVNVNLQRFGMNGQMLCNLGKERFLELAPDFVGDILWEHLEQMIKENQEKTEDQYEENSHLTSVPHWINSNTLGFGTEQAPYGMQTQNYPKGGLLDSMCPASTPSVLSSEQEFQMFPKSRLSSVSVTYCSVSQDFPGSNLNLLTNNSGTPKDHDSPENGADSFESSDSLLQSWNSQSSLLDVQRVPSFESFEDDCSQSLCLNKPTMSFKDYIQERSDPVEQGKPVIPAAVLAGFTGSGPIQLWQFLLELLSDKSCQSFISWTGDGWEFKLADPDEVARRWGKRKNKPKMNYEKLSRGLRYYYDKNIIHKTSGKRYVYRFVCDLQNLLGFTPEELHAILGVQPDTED
In short: as §1

SPDEF = target: T8, SPDEF (Homo sapiens, UniProt O95238 1-335); conditions: protein: recombinant; tags: N-terminal GST; dsDNA, one strand shown
T8 sequence: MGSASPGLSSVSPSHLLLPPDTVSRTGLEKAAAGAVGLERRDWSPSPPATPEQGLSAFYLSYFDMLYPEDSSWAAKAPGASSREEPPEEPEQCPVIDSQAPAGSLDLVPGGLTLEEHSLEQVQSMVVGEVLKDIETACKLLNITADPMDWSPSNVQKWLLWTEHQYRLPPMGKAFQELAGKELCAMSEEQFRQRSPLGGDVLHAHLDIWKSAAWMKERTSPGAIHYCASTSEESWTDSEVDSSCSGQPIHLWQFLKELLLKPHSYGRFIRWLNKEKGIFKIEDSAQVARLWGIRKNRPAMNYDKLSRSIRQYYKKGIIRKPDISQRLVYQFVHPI
In short: as §1

ETV7 = target: T9, ETV7 (Homo sapiens, UniProt Q9Y603 1-341); conditions: protein: recombinant; tags: N-terminal GST; dsDNA, one strand shown
T9 sequence: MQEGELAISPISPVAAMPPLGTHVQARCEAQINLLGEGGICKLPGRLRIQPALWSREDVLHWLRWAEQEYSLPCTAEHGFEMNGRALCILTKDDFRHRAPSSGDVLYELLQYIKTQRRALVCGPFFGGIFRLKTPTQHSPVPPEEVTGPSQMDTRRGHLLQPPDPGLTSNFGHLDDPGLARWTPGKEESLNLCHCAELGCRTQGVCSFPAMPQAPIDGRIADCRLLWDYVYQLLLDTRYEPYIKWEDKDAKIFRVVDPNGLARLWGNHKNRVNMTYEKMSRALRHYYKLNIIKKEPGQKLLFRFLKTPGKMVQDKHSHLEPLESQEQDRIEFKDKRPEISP
In short: as §1

CRX, sequence (O43186 whole entry): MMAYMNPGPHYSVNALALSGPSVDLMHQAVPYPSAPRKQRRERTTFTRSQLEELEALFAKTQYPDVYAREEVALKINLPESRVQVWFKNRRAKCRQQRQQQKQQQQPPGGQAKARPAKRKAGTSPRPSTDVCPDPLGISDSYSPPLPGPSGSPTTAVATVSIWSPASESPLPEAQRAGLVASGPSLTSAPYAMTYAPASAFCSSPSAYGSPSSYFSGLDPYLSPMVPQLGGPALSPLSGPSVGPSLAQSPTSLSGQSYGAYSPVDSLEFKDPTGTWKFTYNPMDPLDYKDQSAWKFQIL
HSF1, sequence (Q00613 whole entry): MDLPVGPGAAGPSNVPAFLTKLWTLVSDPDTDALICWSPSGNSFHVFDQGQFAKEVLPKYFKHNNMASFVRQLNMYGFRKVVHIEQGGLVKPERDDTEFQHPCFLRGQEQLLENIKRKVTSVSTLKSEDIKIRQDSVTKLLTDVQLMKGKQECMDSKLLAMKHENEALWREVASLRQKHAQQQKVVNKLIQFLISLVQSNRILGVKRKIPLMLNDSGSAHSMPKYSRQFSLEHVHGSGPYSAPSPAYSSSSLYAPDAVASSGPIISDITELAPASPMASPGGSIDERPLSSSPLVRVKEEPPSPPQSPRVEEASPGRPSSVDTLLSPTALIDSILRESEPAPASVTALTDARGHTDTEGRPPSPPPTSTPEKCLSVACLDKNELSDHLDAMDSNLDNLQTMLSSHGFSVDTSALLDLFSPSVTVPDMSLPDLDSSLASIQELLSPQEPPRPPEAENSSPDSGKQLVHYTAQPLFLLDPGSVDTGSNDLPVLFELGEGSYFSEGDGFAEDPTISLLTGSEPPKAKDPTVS

## TAGGTA
FLI1
  binding signal: 1.02 fold enrichment (6-mer frequency, TF over GST control)
ELK1
  binding signal: 1.06 fold enrichment (6-mer frequency, TF over GST control)
FEV
  binding signal: 1 fold enrichment (6-mer frequency, TF over GST control)
HSF1
  binding signal: 1.03 fold enrichment (6-mer frequency, TF over GST control)
ELF3
  binding signal: 1.12 fold enrichment (6-mer frequency, TF over GST control)
CRX
  binding signal: 1.22 fold enrichment (6-mer frequency, TF over GST control)
ERF
  binding signal: 1.08 fold enrichment (6-mer frequency, TF over GST control)
ETV3L
  binding signal: 1.01 fold enrichment (6-mer frequency, TF over GST control)
ETS2
  binding signal: 1.03 fold enrichment (6-mer frequency, TF over GST control)
SPDEF
  binding signal: 1.02 fold enrichment (6-mer frequency, TF over GST control)
ETV7
  binding signal: 1.1 fold enrichment (6-mer frequency, TF over GST control)
